Test [1] can be described thus: Nuclear factor erythroid 2-related factor 2/antioxidant responsive element (Nrf2/ARE) small molecule agonists: qHTS cell viability counter screen in human keratinocytes (AID 1919968; active = well fitted curve in the direction sought with a large enough effect in the repeat runs; an effect the other way counts as inactive or inconclusive; also: nearly all actives have a fitted effect of over 55% in size). The essentials:
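In human HaCaT keratinocytes stably expressing an ARE-driven luciferase, compound exposure lasted 23 h at 37 C under 5% CO2. Viable cells are quantified with a protease-based fluorogenic reagent (CellTiter-Fluor) read 1 h after addition.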
In general terms: qHTS replaces the single test concentration by a dilution series.

For test [2], the target named is Gonadotropin-releasing hormone receptor (Homo sapiens) (UniProt P30968). Description: Human gonadotropin-releasing hormone receptor (GnRHR) small molecule agonists, calcium flux assay in GnRHR-HEK293 cells (AID 1920063). Also: nearly all actives have a fitted effect of over 35% in size. The essentials:
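Intracellular calcium rise is the read-out: engineered human GnRHR HEK293 cells, dye-loaded, are exposed to DMSO-dissolved compounds and fluorescence at Ex/Em 480/540 is tracked for 3 min.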

Test [3] has as its target KiSS-1 receptor (Homo sapiens) (UniProt Q969F8). Description: Human kisspeptin (KISS1R) small molecule agonists, calcium flux assay in KISS1R-HEK293 cells (AID 1920064; active = well fitted curve in the direction sought with a large enough effect in the repeat runs; an effect the other way counts as inactive or inconclusive). The essentials: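 Concentration-response testing used 15 concentrations in triplicate on human KISS1R-expressing HEK293 cells. Calcium-dependent fluorescence (Ex/Em 480/540) was followed kinetically for 3 min after compound transfer.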
Background: A change in cytosolic calcium serves as a functional read-out for many receptors and channels.

Test [4] is described as follows: G protein-coupled receptor (GPCR) small molecule agonists, calcium flux assay: HEK293 wild type cell line counter screen (AID 1920065). In outline: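 Fluorescence intensity signals activation. After overnight (18 h) culture and a 1 h calcium dye load at 37 C, compounds are added by pin tool and the plate read at 480/540 nm for 3 min in 1 s steps.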
Test [5] is described as follows: p53 small molecule agonists, cell-based qHTS assay with human liver microsomes (AID 1963577). The essentials:
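Fluorescence of the beta-lactamase reporter in p53RE-bla cells, detected with LiveBLAzer substrate (2 h, room temperature, dark), served as the read-out after 16 h compound exposure at 37 C with human liver microsomes and NADPH, each 0.5 mg/mL final.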

Test [6] in a line: p53 small molecule agonists, cell-based qHTS assay with human liver microsomes: qHTS cell viability counter screen (AID 1963579). Also: nearly all actives have a fitted effect of over 45% in size. The essentials:
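Cytotoxicity counter screen: p53RE-bla, 4,000 cells/well; 5 h settle, 37 C/5% CO2; cpd + HLM 0.5 mg/mL + NADPH 0.5 mg/mL (final); 16 h, 37 C; CellTiter-Glo, 30 min RT, luminescence.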

Test [7] can be described thus: p53 small molecule agonists, cell-based qHTS assay with rat liver microsomes: qHTS cell viability counter screen (AID 1963580). Also: nearly all actives have a fitted effect of over 45% in size. The essentials:
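Rat liver microsome (0.5 mg/mL final) and NADPH (0.5 mg/mL final) co-incubation with compounds for 16 h at 37 C on HCT-116 p53RE-bla cells; cytotoxicity taken from intracellular ATP luminescence.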

Test [8] can be described thus: p53 small molecule agonists, cell-based qHTS assay: qHTS cell viability counter screen (AID 1963581). Also: nearly all actives have a fitted effect of over 45% in size. In outline:
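Luminescence from CellTiter-Glo, reflecting ATP content, serves as the cytotoxicity measure; it is taken after the 2 h reporter substrate step in HCT-116 p53RE-bla cells dosed for 16 h at 37 C.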

The target of test [9] is 5-hydroxytryptamine receptor 2A (Homo sapiens) (UniProt P28223). Description: 5-hydroxytryptamine receptor 2A (HTR2A) small molecule antagonists, cell-based qHTS assay (AID 1963586). Also: nearly all actives have a fitted effect of over 45% in size. Also: potency is read from the fitted curve at half-maximal effect. In outline: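 CHO cells stably expressing human HTR2A were plated for 18 h at 37 C, then loaded with calcium dye for 1 h. Compounds were preincubated 5 min at room temperature before DOI (4 nM solution) was added. Kinetic fluorescence was read for 3 min.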
Chain of 5-hydroxytryptamine receptor 2A (Homo sapiens) (P28223 whole entry, looked up): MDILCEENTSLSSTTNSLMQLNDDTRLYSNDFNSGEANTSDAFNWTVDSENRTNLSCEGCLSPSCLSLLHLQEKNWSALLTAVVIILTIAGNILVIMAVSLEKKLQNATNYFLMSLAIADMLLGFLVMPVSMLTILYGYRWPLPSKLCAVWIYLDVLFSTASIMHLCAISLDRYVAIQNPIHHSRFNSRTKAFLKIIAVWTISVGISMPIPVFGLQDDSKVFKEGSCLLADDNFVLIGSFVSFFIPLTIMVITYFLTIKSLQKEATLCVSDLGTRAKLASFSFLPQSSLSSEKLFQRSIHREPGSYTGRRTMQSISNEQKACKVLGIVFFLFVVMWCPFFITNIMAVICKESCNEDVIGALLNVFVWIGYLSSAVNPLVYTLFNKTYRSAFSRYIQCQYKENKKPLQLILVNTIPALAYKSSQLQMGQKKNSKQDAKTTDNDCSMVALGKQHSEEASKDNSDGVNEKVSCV

The target is the same in test [10]. Nature of the test: 5-hydroxytryptamine receptor 2A (HTR2A) small molecule agonists, cell-based qHTS assay (AID 1963587). Also: nearly all actives have a fitted effect of over 30% in size. In outline: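 Kinetic calcium-flux fluorescence (2 min, 1 sec intervals) after compound addition in agonist mode. HTR2A-CHO cells were cultured 18 h, then dye-loaded 1 h at 37 C.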
Test [11] concerns the target Muscarinic acetylcholine receptor M1 (Homo sapiens) (UniProt P11229). Description: Cholinergic receptor muscarinic 1 (CHRM1) small molecule antagonists, cell-based qHTS assay (AID 1963588). Also: nearly all actives have a fitted effect of over 40% in size. Also: potency is read from the fitted curve at half-maximal effect. The essentials: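 Compounds were tested at 15 concentrations in three independent runs. Dye-loaded CHRM1-CHO cells were exposed 5 min at room temperature before stimulation by acetylcholine added at 50nM. Intracellular calcium was read kinetically on FDSS for 3 min.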

Test [12] shares this target. Description: Cholinergic receptor muscarinic 1 (CHRM1) small molecule agonists, cell-based qHTS assay (AID 1963589). Also: nearly all actives have a fitted effect of over 35% in size. In outline:
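Fluorescent calcium dye reports M1 activation in stably transfected CHO cells. Compounds, 15 concentrations, added after 1 h dye loading at 37 C; kinetic reading at 1 sec intervals.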

Test [13] in a line: cAMP Responsive Elements (CRE) small molecule antagonists, cell-based qHTS assay (AID 1963591; active = well fitted inhibition curve with a large enough effect in the signal ratio in the repeat runs, not every such curve was filed as active; the % refers to the signal ratio). In outline: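 Stimulation used NKH477 at a final 0.25 uM for 3 h in compound-treated CRE-bla HEK293T cells, seeded 18 h beforehand. Reporter activity was measured with LiveBLAzer B/G FRET substrate after 2 h at room temperature.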
In test [14] the target is Beta-2 adrenergic receptor (Homo sapiens) (UniProt P07550). Nature of the test: Adrenergic beta2 receptor (ADRB2) small molecule antagonists, cell-based qHTS assay (AID 1963592). Also: series mostly up to about 92 µM; nearly all actives have a fitted effect of over 50% in size. The essentials:
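Assay format: CHO-ADRB2 cells, 18-20hr seeding at 37C/5% CO2, then compound plus 1nM isoproterenol agonist mix for 0.5hr RT. Homogeneous time-resolved fluorescence cAMP detection after 1hr, expressed as 665/615 nm ratio.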

Test [15] shares this target. Nature of the test: Adrenergic beta2 receptor (ADRB2) small molecule agonists, cell-based qHTS assay (AID 1963593).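 Also: CHO cells stably overexpressing human ADRB2.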 The essentials: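 CHO cells stably over-expressing ADRB2 were plated overnight at 37C, then dosed with compounds plus a stimulation mix containing 100uM IBMX and 25uM Ro-20-1724 for 0.5hr at room temperature. cAMP was measured by HTRF competition, 1hr.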

Test [16] deals with D(2) dopamine receptor (Homo sapiens) (UniProt P14416). Nature of the test: Dopamine D2 receptor (DRD2) small molecule agonists, cell-based qHTS assay (AID 1963594). Also: nearly all actives have a fitted effect of over 35% in size. The essentials: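 cAMP accumulation in DRD2-HEK293 cells measured by HTRF after 1 h detection; compounds added 10 min before NKH477 (200nM […]) forskolin-analogue stimulation, 30 min at room temperature, with Ro20-1724 present at 0.1 mM final.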
Chain of D(2) dopamine receptor (Homo sapiens) (P14416 whole entry, looked up): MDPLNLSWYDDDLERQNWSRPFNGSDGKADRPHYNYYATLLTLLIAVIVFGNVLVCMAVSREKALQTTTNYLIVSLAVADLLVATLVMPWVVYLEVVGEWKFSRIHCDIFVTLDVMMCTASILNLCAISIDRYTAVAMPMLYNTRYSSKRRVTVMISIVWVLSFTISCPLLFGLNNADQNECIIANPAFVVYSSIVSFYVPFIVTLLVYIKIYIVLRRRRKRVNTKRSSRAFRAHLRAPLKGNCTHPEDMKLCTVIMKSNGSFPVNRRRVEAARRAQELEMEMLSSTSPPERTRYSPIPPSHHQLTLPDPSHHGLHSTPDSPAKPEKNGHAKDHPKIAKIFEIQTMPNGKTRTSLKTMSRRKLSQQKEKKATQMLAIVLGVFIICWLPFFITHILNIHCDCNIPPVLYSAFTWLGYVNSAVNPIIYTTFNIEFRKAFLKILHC

For test [17] the target is unchanged. Nature of the test: Dopamine D2 receptor (DRD2) small molecule antagonists, cell-based qHTS assay (AID 1963595; active = well fitted inhibition curve with a large enough effect in the signal ratio in the repeat runs, with a control signal flat; the % refers to the signal ratio). The essentials:
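Stable D2 receptor HEK293 line, 24 h after seeding. Compound preincubated 10 min, then quinpirole (12 nM) with forskolin analogue NKH477 (200 nM), 30 min, room temperature. Detection by time-resolved FRET of cAMP.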

A short description of test [18]: p53 small molecule agonists, cell-based qHTS assay (AID 1963582; active = well fitted activation curve with a large enough effect in the signal ratio in the repeat runs, not every such curve was filed as active; the % refers to the signal ratio). In outline:
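After plating, p53RE-bla cells sat 5 h in the incubator; compounds or DMSO vehicle were pinned in; a 16 h incubation at 37 C followed; FRET substrate was added and, 2 h later at RT, fluorescence was measured.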

Test [19] in a line: cAMP Responsive Elements (CRE) small molecule agonists, cell-based qHTS assay (AID 1963590). The essentials: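 Compound exposure lasted 3 h at 37 C/5% CO2 in CRE-bla HEK 293T cells grown in assay medium with 10% dialyzed FBS and 25 mM HEPES. Reporter signal came from LiveBLAzer B/G FRET substrate, 2 h, room temperature.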
Test [20] in a line: p53 small molecule agonists, cell-based qHTS assay with rat liver microsomes (AID 1963578). In outline:
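Cells carrying a p53 response element–beta-lactamase reporter were plated and rested 5 h, then dosed with compound in DMSO plus rat liver microsomes and NADPH, each at 0.5 mg/mL final. After 16 h at 37 C, LiveBLAzer substrate was added for 2 h.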

Values joined by “and” are separate entries in the source; they are usually repeats but may differ in a detail not shown here. Identical values can stand only once. Records with an inconclusive call do not appear. Where a structure was tested more than once in an assay, its records may differ in their call. Active and inactive are the calls of the source. Unless noted, calls follow the shape of the full dose curve.

The values below come from PubChem BioAssay (Tox21).

Chain of Beta-2 adrenergic receptor (Homo sapiens) (P07550 whole entry, looked up): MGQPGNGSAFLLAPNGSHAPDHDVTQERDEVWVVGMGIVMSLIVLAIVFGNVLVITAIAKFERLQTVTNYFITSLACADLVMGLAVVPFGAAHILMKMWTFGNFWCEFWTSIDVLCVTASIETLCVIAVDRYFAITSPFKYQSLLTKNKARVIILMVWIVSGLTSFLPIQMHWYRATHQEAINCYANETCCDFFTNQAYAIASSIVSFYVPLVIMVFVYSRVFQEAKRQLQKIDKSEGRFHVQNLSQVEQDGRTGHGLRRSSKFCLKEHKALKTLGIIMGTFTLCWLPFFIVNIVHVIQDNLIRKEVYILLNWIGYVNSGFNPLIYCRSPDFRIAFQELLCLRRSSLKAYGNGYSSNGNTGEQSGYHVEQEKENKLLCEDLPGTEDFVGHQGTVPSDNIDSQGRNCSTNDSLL
Chain of KiSS-1 receptor (Homo sapiens) (Q969F8 whole entry, looked up): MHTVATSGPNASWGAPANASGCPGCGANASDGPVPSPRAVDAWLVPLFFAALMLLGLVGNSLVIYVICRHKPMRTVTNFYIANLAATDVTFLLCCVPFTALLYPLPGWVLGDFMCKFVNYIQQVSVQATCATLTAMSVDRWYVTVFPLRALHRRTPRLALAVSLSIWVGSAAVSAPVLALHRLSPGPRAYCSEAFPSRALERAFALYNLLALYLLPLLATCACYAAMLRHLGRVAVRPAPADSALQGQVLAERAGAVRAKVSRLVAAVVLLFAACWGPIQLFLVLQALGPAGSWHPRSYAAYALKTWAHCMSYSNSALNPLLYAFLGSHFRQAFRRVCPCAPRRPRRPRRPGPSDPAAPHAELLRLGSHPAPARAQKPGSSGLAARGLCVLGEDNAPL
Chain of Gonadotropin-releasing hormone receptor (Homo sapiens) (P30968 whole entry, looked up): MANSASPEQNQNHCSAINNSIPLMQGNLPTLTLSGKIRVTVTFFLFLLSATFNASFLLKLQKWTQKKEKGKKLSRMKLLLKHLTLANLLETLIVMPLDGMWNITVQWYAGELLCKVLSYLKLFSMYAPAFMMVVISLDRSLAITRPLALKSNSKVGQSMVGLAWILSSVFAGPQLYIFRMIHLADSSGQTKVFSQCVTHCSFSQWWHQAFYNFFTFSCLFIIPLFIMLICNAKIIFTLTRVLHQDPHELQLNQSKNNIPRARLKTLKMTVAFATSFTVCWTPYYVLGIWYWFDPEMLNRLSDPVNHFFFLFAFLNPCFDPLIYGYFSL
Chain of Muscarinic acetylcholine receptor M1 (Homo sapiens) (P11229 whole entry, looked up): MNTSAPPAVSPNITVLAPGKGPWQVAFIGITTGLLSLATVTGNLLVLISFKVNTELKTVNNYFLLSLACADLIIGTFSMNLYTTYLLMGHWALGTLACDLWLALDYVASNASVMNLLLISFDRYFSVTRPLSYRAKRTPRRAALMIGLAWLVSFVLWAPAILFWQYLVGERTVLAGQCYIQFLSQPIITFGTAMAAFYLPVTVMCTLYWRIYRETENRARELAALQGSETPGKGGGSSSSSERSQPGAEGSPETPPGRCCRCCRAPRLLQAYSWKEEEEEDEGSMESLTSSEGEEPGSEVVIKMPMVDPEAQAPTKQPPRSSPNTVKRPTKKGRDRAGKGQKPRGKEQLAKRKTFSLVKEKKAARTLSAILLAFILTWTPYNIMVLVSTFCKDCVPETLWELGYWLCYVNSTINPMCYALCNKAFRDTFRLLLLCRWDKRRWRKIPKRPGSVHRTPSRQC

In the case of `O=C(c1ccccc1)c1ccc(O)cc1O`, the Potency entry in test [1], in test [2], in test [3], in test [4], in [5] and in test [6] was “inactive” in each case. The Potency entry in [7], in test [8], in [10], in test [12], in [13] and in [14] was “inactive” throughout. Moreover, the Potency entry in [15], in test [16] and in [17] was “inactive” each time. Besides, the Potency in [9] was 38.2 µM (active) and 33.4 µM (active); in test [11] it was 19.2 µM (active) and inactive.

As for `CCOC(=O)/C=C(C)/C=C/C=C(C)/C=C/c1c(C)cc(OC)c(C)c1C`, the Potency entry in [1], in [2], in test [3], in [4], in test [5] and in test [6] was “inactive” each time. Also, the Potency result in test [7], in test [8], in [9], in [10], in test [11] and in test [12] was “inactive” throughout. The Potency entry in test [13], in test [14], in test [15], in test [16] and in test [17] was “inactive” in each case.

For `NC(=O)CCCCC1CCSS1` (stereo not drawn), the Potency entry in test [1], in [2], in test [3], in test [4], in [5] and in test [7] was “inactive” throughout. The Potency result in test [8], in test [18], in test [9], in test [10], in [11] and in [12] was “inactive” in each case. Moreover, the Potency entry in test [19], in test [13], in test [14], in test [16] and in test [17] was “inactive” in each case.

As to `CCNc1nc(NC(C)CC)nc(OC)n1` (stereo not drawn), the Potency result in test [1], in test [2], in test [3], in [4], in [5] and in [7] was “inactive” in each case. For the same compound, the Potency entry in test [8], in test [18], in test [9], in [10], in test [11] and in [12] was “inactive” in each case. Besides, the Potency entry in test [14], in test [15], in [16] and in [17] was “inactive” throughout.

As for `CC(C)NC(=O)c1ccc(C=O)cc1`, the Potency entry in [1], in test [2], in test [3], in test [4], in test [20] and in test [6] was “inactive” in each case. The Potency result in test [7], in [8], in [18], in [9], in test [10] and in test [11] was “inactive” in each case. Also, the Potency result in test [12], in [19], in test [13], in test [14], in [16] and in [17] was “inactive” throughout.

For `CCCCCC/C=C\CCCCCCCC(=O)O`, the Potency entry in test [1], in test [2], in test [3], in test [4], in test [20] and in test [6] was “inactive” throughout. Moreover, the Potency result in test [7], in test [8], in [18], in test [9], in [10] and in test [11] was “inactive” in each case. The Potency entry in test [12], in [19], in test [13], in test [14], in test [15] and in test [16] was “inactive” throughout. In addition, the Potency entry in test [17] was “inactive”.

Consider `CCCCCCCCCC(C)C=O` (stereo not drawn), for which the Potency entry in test [1], in test [2], in test [3], in [4], in test [5] and in [20] was “inactive” throughout. Moreover, the Potency result in test [8], in test [9], in test [11], in test [12], in test [13] and in [14] was “inactive” in each case. Further, the Potency result in [16] and in test [17] was “inactive” throughout.
